Hit rate of the full screen: of about 220,000 compounds, about 2,000 (0.91%) were called active. Roughly 2% stayed inconclusive and do not appear here. Only a sample is shown. Potency and affinity values are given separately. A number with no mark means an inactive call. No stated cut-off is given here; in the data, inconclusive means inhibition above about 80% without an active follow-up result; inactive means below that; test concentration not stated here.
Assay: M. tuberculosis H37Rv growth inhibitors, H37Rv strain (AID 1626);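 further: bacteria incubated seven days before Alamar blue readout; 0% = bacteria only wells and 100% = bacteria with antibiotic wells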
Conditions: stronger effect = higher value, concentration not given here
For `CCCCNC(=O)c1[nH]c(C)c(C(C)=O)c1C`, the inhibition was -1.66%.
In the case of `O=C(O)c1ccc(N/N=C/c2cc3ccccc3nc2Cl)cc1`, the inhibition is reported as 7.73%.
In the case of `Cc1ccc(C(NC(=O)/C=C\c2ccc3c(c2)OCO3)C(=O)Nc2ccc3c(c2)OCO3)cc1` (stereo not given), the inhibition is reported as 61.7%.
Compound `CC(=O)NCC(=O)N(C)C(C(=O)Nc1ccc2c(c1)OCCO2)c1ccc(C)cc1` (stereo not given) has an inhibition of 2.18%.
For `Cc1c(Cl)ccc2c(C(N)=O)cc(-c3ccccn3)nc12`, the inhibition was 3.8%.
`CC(C)n1nc(C(=O)Oc2ccc(Cl)cc2)c2ccccc2c1=O` gave an inhibition of 9.19%.
`Clc1ccc2c(c1)C(c1ccccc1Cl)=NCc1nnc(Br)n1-2` gave an inhibition of -0.77%.
`CN1CCN(Cc2nnc3n2-c2ccc(Cl)cc2C(c2ccccc2)=NC3)CC1` gave an inhibition of -4.71%.
`O=C(CN1C(=O)NC2(CCCCC2)C1=O)NC1CCCc2ccccc21` (stereo not given) showed an inhibition of -2.8%.
Work on `CN(CC(=O)N1CCN(c2ccc(F)cc2)CC1)S(=O)(=O)c1ccc(F)cc1` yielded an inhibition of -7.27%.
`CC(=O)c1cccc(NC(=O)Cn2cc3c(n2)CCCC3)c1` showed an inhibition of -1.86%.
Work on `CC(=O)Nc1ccc(NC(=O)Cn2cc3c(n2)CCCC3)cc1` yielded an inhibition of -8.53%.
`CCOc1ccc(NC(=O)Nc2cccnc2)cc1` gave an inhibition of 16.1%.
In the case of `NC(=O)CSc1ncnc2c1oc1ccccc12`, the inhibition is reported as 7.24%.
With `O=C(O)CSc1ncnc2c1oc1ccccc12` the inhibition was -5.38%.
For `COc1ccc(Cc2nnc(NC(=O)c3cccc([N+](=O)[O-])c3)s2)cc1`, the inhibition was 1.81%.
Work on `CCCCNC(=O)c1ccc(Cn2c(=S)[nH]c3c([nH]c4ccc(OC)cc43)c2=O)cc1` yielded an inhibition of -1.23%.
With `N#Cc1ccc(COC(=O)c2ccc3c(=O)[nH]c(CN4CCOCC4)nc3c2)cc1` the inhibition was -4.45%.
Work on `O=c1[nH]c(CN2CCOCC2)nc2ccccc12` yielded an inhibition of -6.66%.
`O=C(c1ccc2c(c1)OCO2)C1CCCN(C(=O)c2cnn(Cc3ccccc3)c2)C1` (stereo not given) showed an inhibition of 5.07%.
Work on `Cc1ccccc1NC(=O)c1ccc(-c2ccc(Cl)cc2Cl)o1` yielded an inhibition of 66.1%.
Work on `CS(=O)(=O)N1CCN(c2ccccc2NC(=O)c2ccc(-c3ccc(Cl)cc3Cl)o2)CC1` yielded an inhibition of -2.89%.
Compound `O=C(O)c1cc2c(s1)-c1ccccc1OC2` has an inhibition of -9.86%.
For `Cc1c(NC(=O)c2cc3c(s2)-c2ccccc2OC3)cccc1[N+](=O)[O-]`, the inhibition was 1.27%.
`Cc1cccc(-c2c3c(=O)n(C)c(=O)n(C)c3cn2CCO)c1` gave an inhibition of 0.58%.
Work on `CCOC(=O)/C(C#N)=C1/C=C(C)NC(c2ccccc2O)=N1` yielded an inhibition of -1.53%.
`C=CCNC(=O)COC(=O)CCC(=O)c1cccs1` showed an inhibition of -6.43%.
Compound `CCC1=C(OC(=O)N(CC)CC)N2C(=O)OC(=NCc3ccccc3)[C@]2(C)[C@H]2C1=CC[C@H]1C(=O)N(CC(=O)OC)C(=O)[C@H]12` has an inhibition of 6.67%.
Compound `COc1ccccc1-c1nc(C#N)c(N2CCN(c3ccccc3)CC2)o1` has an inhibition of 0.35%.
Compound `O=C(NCCN1CCN(c2cccc(Cl)c2)CC1)c1ccc(CSc2nc3ccncc3[nH]2)cc1` has an inhibition of 12.1%.
Compound `COc1ccc(Cl)cc1N(CC(=O)N/N=C/c1ccc(OC(C)C)cc1)S(=O)(=O)c1ccc(C)c([N+](=O)[O-])c1` has an inhibition of 2.6%.
In the case of `NC(=O)NC(=O)COC(=O)c1sc2ccccc2c1Cl`, the inhibition is reported as -8.02%.
`NC(=O)COC(=O)c1sc2ccccc2c1Cl` showed an inhibition of 59.5%.
With `CC1CCCC(NC(=O)COC(=O)Cc2ccccc2)C1C` (stereo not given) the inhibition was -10.6%.
Compound `CC1CCCC(NC(=O)COC(=O)COc2ccccc2Cl)C1C` (stereo not given) has an inhibition of -6.56%.
`O=C(NCc1ccccc1F)Nc1ccc([N+](=O)[O-])cc1` gave an inhibition of -8.88%.
In the case of `COC(=O)c1c(NC(=O)CC2SC(N)=NC2=O)sc2c1CCC(C)C2` (stereo not given), the inhibition is reported as 10.2%.
For `COC(=O)c1c(NC(=O)CC2SC(N)=NC2=O)sc2c1CCCC2` (stereo not given), the inhibition was 0.3%.
With `Nc1nc(CN2CCN(c3ccccc3F)CC2)nc(Nc2ccc3c(c2)OCCO3)n1` the inhibition was 12.1%.
`CCCOc1ccc(-c2nnn(CC(=O)OCC)n2)cc1` gave an inhibition of 79.1%.
`CC(C)COc1ccc(-c2nnn(CC(=O)N3CCCC3)n2)cc1` gave an inhibition of 2.29%.
For `COCCNC(=O)C(c1ccc(C)o1)N(C(=O)Cn1nnc2ccccc21)c1ccccc1` (stereo not given), the inhibition was 4.15%.
With `O=C(c1ccc2c(c1)[nH]c(=S)n1c3ccccc3nc21)N1CCN(c2ncccn2)CC1` the inhibition was -5.02%.
For `COc1ccc(N2CCN(C(=O)c3ccc4c(c3)[nH]c(=S)n3c5ccccc5nc43)CC2)cc1`, the inhibition was -4.09%.
`Cc1csc2nc(CNS(=O)(=O)c3ccc4c(c3)CCCC4)cn12` gave an inhibition of -3.26%.
Work on `CCc1ccc(NC(=O)C2CC=CCC2C(=O)O)cc1` (stereo not given) yielded an inhibition of -2.56%.
In the case of `Cc1cnc(C(=O)Nc2ccc(F)cc2)cn1`, the inhibition is reported as -5.16%.
`Cc1cnc(C(=O)Nc2ccc(C(C)C)cc2)cn1` gave an inhibition of 13.7%.
For `CC(C)(C)c1ccc(Oc2ccc(NC(=O)C3CC=CCC3C(=O)O)cc2)cc1` (stereo not given), the inhibition was 3.77%.
With `O=S(=O)(NC1CCCCCCC1)c1cccs1` the inhibition was 2.84%.
Work on `CC/C=C\[C@H](O)[C@H](O)C1=C(C)C(=O)[C@]2(O1)C(=O)N[C@@](OC)(C(=O)c1ccccc1)C2O` (stereo not given in full) yielded an inhibition of -6.03%.
`CCOC(=O)C(/C(C)=N/NC(=O)C1CC1c1ccccc1)C(C)C` (stereo not given) gave an inhibition of 2.71%.
For `CCCCc1nc2sc3c(=O)n(N)cnc3c2c2c1CCC2`, the inhibition was -0.89%.
With `CCCCc1nc2sc3c(SCC(=O)NCc4ccco4)ncnc3c2c2c1CCC2` the inhibition was -4.26%.
`COCCCNC(=O)c1c(NC(=O)C2COc3ccccc3O2)sc2c1CCCC2` (stereo not given) showed an inhibition of -1.45%.
Work on `COc1ccc(OC)c(S(=O)(=O)N2Cc3ccccc3CC2C(=O)O)c1` (stereo not given) yielded an inhibition of -11.6%.
`CC(=O)Nc1ccc(NC(=O)CCCCCN2C(=O)c3ccccc3C2=O)cc1` gave an inhibition of 1.79%.
`CCN1/C(=C2\SC(=S)N(Cc3ccccc3)C2=O)Sc2ccccc21` gave an inhibition of 5.93%.
In the case of `CCN1/C(=C\C=C2\C(=O)N(C)C(=S)N2C)Sc2ccccc21`, the inhibition is reported as 16%.
In the case of `CC(=O)Nc1ccc2c(c1)nc1n2CCN(C(C)c2ccccc2)C1` (stereo not given), the inhibition is reported as 5.76%.
`O=C(c1ccc(F)cc1)N1CCCCC(S(=O)(=O)c2ccccc2)C1=O` (stereo not given) gave an inhibition of 6.14%.
For `N#CCSc1nc2ccccc2c(=O)n1CCCC(=O)NCC1CCCO1` (stereo not given), the inhibition was -1.98%.
In the case of `O=C(COC(=O)c1ccc[nH]c1=O)c1ccc(Cl)s1`, the inhibition is reported as -0.06%.
For `Cc1ccc(C(=O)OCC(=O)c2ccc[nH]2)s1`, the inhibition was 7.67%.
Work on `O=C1NC(O)(c2ccccc2)Oc2ccccc21` (stereo not given) yielded an inhibition of -6.9%.
In the case of `Cc1[nH][nH]c(=O)c1C(c1ccc(-c2ccc(F)cc2)o1)c1c(C)[nH][nH]c1=O`, the inhibition is reported as 4.51%.
With `Cc1[nH][nH]c(=O)c1C(c1ccc(-c2ccc(Cl)c(Cl)c2)o1)c1c(C)[nH][nH]c1=O` the inhibition was 60.8%.
With `O=C(CN1CCC(N2CCCCC2)CC1)N1CCOCC1` the inhibition was 5.06%.
With `CCOC(=O)N1CCN(C(c2ccc(C(C)C)cc2)c2sc3nc(C)nn3c2O)CC1` (stereo not given) the inhibition was 0.52%.
With `COc1ccc(Cl)cc1S(=O)(=O)NCc1cccnc1` the inhibition was -12%.
Work on `O=S(=O)(Nc1ccc(-c2nnc(SCc3ccc(Cl)cc3)o2)cc1)c1ccccc1` yielded an inhibition of 5.83%.
`Cc1cccc(OCc2nnc(SCc3cc(=O)[nH]c4ccccc34)n2-c2ccccc2)c1` showed an inhibition of 4.6%.
With `O=c1cc(CSc2nnc(COc3ccccc3)n2-c2ccccc2)c2ccccc2[nH]1` the inhibition was 3.7%.
With `COc1ccc(-c2cc(C(=O)Nc3cc(OC)c(OC)c(OC)c3)no2)cc1OC` the inhibition was -1.57%.
For `COCCNC(=O)c1cc(-c2ccc(OC)c(OC)c2)on1`, the inhibition was 6.55%.
In the case of `CCOC(=O)c1ccc(NC(=O)CSc2nc3c(c(=O)n2CC)SC(C)C3)cc1` (stereo not given), the inhibition is reported as 7.17%.
For `CCCSc1cc(NCCOC(=O)CCC)c([N+](=O)[O-])c2nonc12`, the inhibition was 56.8%.
For `CC(C)CCSc1cc(NCCO)c([N+](=O)[O-])c2nonc12`, the inhibition was -2.23%.
For `CCCSc1cc(NCCOC(C)=O)c([N+](=O)[O-])c2nonc12`, the inhibition was 2.64%.
Compound `CC(=O)OCCNc1cc(SC(C)C)c2nonc2c1[N+](=O)[O-]` has an inhibition of 1.55%.
Work on `COC(=O)c1cc2ccsc2n1CC(=O)Nc1cc(C)cc(C)c1` yielded an inhibition of -0.8%.
`Cc1cc(NCCCN2CCOCC2)n2ncc(-c3ccc(Cl)cc3)c2n1` showed an inhibition of 4.89%.
With `Cc1cc(NCCOCCO)n2ncc(-c3ccc(Cl)cc3)c2n1` the inhibition was 8.65%.
For `CC(C)Nc1cc(C(C)(C)C)nc2c(-c3ccccc3)cnn12`, the inhibition was -1.54%.
With `CC(C)(C)c1cc(C(F)(F)F)n2ncc(-c3ccccc3)c2n1` the inhibition was 3.89%.
With `CCCc1cc(=O)oc2c(C)c(OCC(=O)c3ccc(N4CCCC4)cc3)ccc12` the inhibition was 15.8%.
Compound `COCCNC(=O)c1onc(CSc2ccc(C(C)C)cc2)c1C(=O)O` has an inhibition of -18.6%.
With `O=C1C2C3CCC(C3)C2C(=O)N1c1ccc(OS(=O)(=O)c2ccccc2)cc1` (stereo not given) the inhibition was -1.92%.
With `CCOC(=O)c1nn(-c2ccc(Cl)cc2)c2nc(CC)c(C#N)c(=O)n12` the inhibition was 1.58%.
`Cc1cc(Br)ccc1SCC(=O)OC/C(O)=C(\C#N)c1nc2ccccc2[nH]1` showed an inhibition of 77.9%.
Work on `N#C/C(=C(/O)COC(=O)CSc1ccc(Cl)cc1)c1nc2ccccc2[nH]1` yielded an inhibition of 76.2%.
For `Cc1cc(C)cc(OCC(=O)OC/C(O)=C(\C#N)c2nc3ccccc3[nH]2)c1`, the inhibition was 13%.
For `CC(C)C(=O)OC/C(O)=C(\C#N)c1nc2ccccc2[nH]1`, the inhibition was -0.61%.
With `Cc1cccc(C)c1OCC(=O)OC/C(O)=C(\C#N)c1nc2ccccc2[nH]1` the inhibition was 3.83%.
Compound `COCC(=O)OC/C(O)=C(\C#N)c1nc2ccccc2[nH]1` has an inhibition of 43.4%.

From PubChem BioAssay AID1626 (SRMLSC, 2009)
